Hit rate of the full screen: of about 100,000 compounds, about 770 (0.77%) were called active. No stated cut-off is given here; in the data, active means inhibition above about 50%; inactive means the rest. The entries come from a sample that favours actives as a whole.
target: Gag-Pol polyprotein (Human immunodeficiency virus type 1 group M subtype B (isolate HXB2)) (UniProt P04585); assay: RNase H inhibition, HIV 1 Gag Pol polyprotein, FRET biochemical assay, screening (AID 372); conditions: HIV-1 RT RNase H, FRET RNA/DNA substrate fluorescence; at 10 µM; hits give high values

Question: For `COc1ccc(OCC(=O)Nc2sc3c(c2C(N)=O)CCCC3)cc1`, which inhibition is on record?
Answer: 41% (inactive)

Question: With `O=C(N/N=C/c1ccc(Cl)cc1Cl)c1ccc(O)c(O)c1` as the compound, how does the inhibition read?
Answer: 57% (active)

Question: Which inhibition does the source give for `O=C(NC(=S)Nc1ccc(-c2nc3ncccc3o2)cc1)c1cccc(Cl)c1` here?
Answer: 59% (active)

Question: For `COc1ccc(CNC(=O)C(=O)Nc2ccccc2OC)cc1`, which inhibition is on record?
Answer: 44% (inactive)

Question: `COc1ccc(C(=O)Nc2cccc(-c3nc4cc(C)ccc4o3)c2)cc1[N+](=O)[O-]` was tested. Which inhibition did it give?
Answer: 1% (inactive)

Question: How did the inhibition turn out when `O=C(O)c1ccc(C(=O)Nc2ccccc2Br)c(C(=O)O)c1` was run?
Answer: 54% (active)

Question: How did the inhibition turn out when `COc1ccc(-c2nc3cc(NC(=S)NC(=O)c4ccccc4Cl)ccc3o2)cc1Cl` was run?
Answer: 45% (inactive)

Question: For `CCOC(=O)C1=C(C)N(c2ccccc2)C(=O)C1`, which inhibition is on record?
Answer: 10% (inactive)

Question: With `COc1ccccc1C(=O)NC(=S)Nc1cc([N+](=O)[O-])ccc1Cl` as the compound, how does the inhibition read?
Answer: 6% (inactive)

Question: How did the inhibition turn out when `Oc1c(Br)cc(/C=N/Nc2nc(N3CCCCC3)nc(N3CCCCC3)n2)c(O)c1Br` was run?
Answer: 29% (inactive)

Question: How did the inhibition turn out when `Cc1ccc([N+](=O)[O-])cc1/C=C1/SC(=S)N(c2cccc(C(F)(F)F)c2)C1=O` was run?
Answer: 5% (inactive)

Question: `CC(CCC(=O)Nc1ccc(F)cc1)CC(=O)Nc1ccc(F)cc1` (configuration not stated) was tested. Which inhibition did it give?
Answer: 6% (inactive)

Question: For `COc1ccc(C(=O)NC(=S)Nc2ccc3oc(-c4ccccc4Cl)nc3c2)cc1OC`, which inhibition is on record?
Answer: 14% (inactive)

Question: `Oc1c(C=Nc2ccccc2)sc2ccccc12` was tested. Which inhibition did it give?
Answer: 4% (inactive)

Question: Which inhibition does the source give for `O=C(N/N=C/c1cccc(Cl)c1Cl)c1ccc(O)cc1` here?
Answer: 0% (inactive)

Question: For `COc1cc(/C=C2/SC(=S)NC2=O)ccc1OCc1ccccc1C#N`, which inhibition is on record?
Answer: 46% (inactive)

Question: `CCOC(=O)c1ccc(N2NC(=O)/C(=C/c3cc(I)cc(I)c3O)C2=O)cc1` was tested. Which inhibition did it give?
Answer: 57% (active)

Question: Which inhibition does the source give for `CCOC(=O)c1c(NC(=O)Cc2ccc(Cl)cc2)sc(C(=O)Nc2ccccc2OC)c1C` here?
Answer: 0% (inactive)

Question: How did the inhibition turn out when `COc1ccc(Nc2ccc(N)cc2)cc1` was run?
Answer: 19% (inactive)

Question: For `Nc1c(Cl)cc(Br)c2c1C(=O)c1ccccc1C2=O`, which inhibition is on record?
Answer: 6% (inactive)

Question: How did the inhibition turn out when `CCOC(=O)C1=C(C)N=c2s/c(=C\c3ccc(-c4cc(C)c(C)c([N+](=O)[O-])c4)o3)c(=O)n2C1c1cc(OC)ccc1OC` (configuration not stated) was run?
Answer: 13% (inactive)

Question: With `CCOc1ccc(NC(=O)c2ccc([N+](=O)[O-])o2)cc1` as the compound, how does the inhibition read?
Answer: 17% (inactive)

Question: How did the inhibition turn out when `O=C1C(=Cc2ccc(I)o2)C(=O)c2ccccc21` was run?
Answer: 9% (inactive)

Question: Which inhibition does the source give for `CC(C)COc1ccc(C(=O)Nc2ccc3oc(-c4ccncc4)nc3c2)cc1` here?
Answer: 1% (inactive)

Question: How did the inhibition turn out when `Cc1ccc(C)n1-c1ccc(Cl)c(C(=O)O)c1` was run?
Answer: 53% (active)

Question: `CCN(CC)C(=O)C(=O)N/N=C/c1ccco1` was tested. Which inhibition did it give?
Answer: 5% (inactive)

Question: For `COc1cc(C=O)ccc1OCCOc1cccc(Oc2ccccc2)c1`, which inhibition is on record?
Answer: 21% (inactive)

Question: For `COc1cc(/C=C/c2nc3ccccc3c(=O)n2-c2cccc([N+](=O)[O-])c2)ccc1O`, which inhibition is on record?
Answer: 61% (active)

Question: How did the inhibition turn out when `O=C1NC(=Nc2cccc(Cl)c2Cl)S/C1=C\c1ccccc1` was run?
Answer: 12% (inactive)

Question: Which inhibition does the source give for `COc1ccc2ccccc2c1/C=N/NC(=O)c1ccccc1C` here?
Answer: 13% (inactive)

Question: `Cc1nc2n(CC(=O)N3CCOCC3)c3ccccc3n2n1` was tested. Which inhibition did it give?
Answer: 1% (inactive)

Question: For `CC(=O)Nc1cccc(NC(=O)c2ccc(Cl)cc2Cl)c1`, which inhibition is on record?
Answer: 3% (inactive)

Question: With `CCOC(=O)c1c(NC(=O)Cc2cccs2)sc(C(=O)Nc2cc(C(F)(F)F)ccc2Cl)c1C` as the compound, how does the inhibition read?
Answer: 16% (inactive)

Question: For `Cc1ccc(-n2c(/C=C/c3c(C)n(C)c4ccccc34)nc3ccccc3c2=O)cc1`, which inhibition is on record?
Answer: 0% (inactive)

Question: With `COc1ccc(C(=O)Nc2ccc(/C=C/C(=O)c3ccccc3)cc2)cc1` as the compound, how does the inhibition read?
Answer: 8% (inactive)

Question: With `CC1(C)OC(=O)C(=Cc2ccc(I)o2)C(=O)O1` as the compound, how does the inhibition read?
Answer: 53% (active)

Question: With `CCOC(=O)C1=C(C)N=c2s/c(=C\c3ccc(OCc4cccc5ccccc45)c(OC)c3)c(=O)n2C1c1ccc(OC)cc1` (configuration not stated) as the compound, how does the inhibition read?
Answer: 14% (inactive)

Question: For `Cc1cc(C)c(NC(=O)C(C)Sc2nnc(-c3cccc(F)c3)n2-c2ccccc2)c(C)c1` (configuration not stated), which inhibition is on record?
Answer: 54% (active)

Question: Which inhibition does the source give for `CC(C(=O)O)n1c(O)c(/C=C2/C=Nc3ccccc32)sc1=S` (configuration not stated) here?
Answer: 4% (inactive)

Question: With `O=C(Nc1ccc(-c2nc3ccccc3o2)cc1)c1ccc(-c2ccc([N+](=O)[O-])cc2)o1` as the compound, how does the inhibition read?
Answer: 48% (inactive)

Question: Which inhibition does the source give for `COc1ccc2oc(=O)c(C(=O)Nc3cccc(Cl)c3)cc2c1` here?
Answer: 5% (inactive)

Question: How did the inhibition turn out when `COc1ccc2c(c1)c(=O)oc1cc(OCc3ccc(C(=O)O)cc3)ccc12` was run?
Answer: 19% (inactive)

Question: Which inhibition does the source give for `Oc1c(Br)cc(/C=N/Nc2nnc3c(n2)[nH]c2ccccc23)c(O)c1Br` here?
Answer: 12% (inactive)

Question: With `COc1ccc(OC)c(N(CC(=O)N(Cc2ccccc2)Cc2ccccc2)S(=O)(=O)c2ccccc2)c1` as the compound, how does the inhibition read?
Answer: 21% (inactive)

Question: How did the inhibition turn out when `N/C(=C\C(=O)c1ccccc1O)C(F)(F)F` was run?
Answer: 8% (inactive)

Question: For `CCOc1cc(/C=C(\C#N)c2ccc([N+](=O)[O-])cc2)ccc1O`, which inhibition is on record?
Answer: 8% (inactive)

Question: For `O=Cc1cc(Cl)c(OCc2ccc(F)cc2)c(Cl)c1`, which inhibition is on record?
Answer: 41% (inactive)

Question: Which inhibition does the source give for `Cc1ccc(C(=O)COC(=O)c2cccc(N3C(=O)C4C5C=CC(C6CC56)C4C3=O)c2)cc1` (configuration not stated) here?
Answer: 9% (inactive)

Question: How did the inhibition turn out when `O=C(Nc1ccc(I)cn1)C12CC3CC(CC(C3)C1)C2` was run?
Answer: 7% (inactive)

Question: With `COc1cccc(C(=O)Nc2ccc(O)c(-c3nc4cc(C)ccc4o3)c2)c1` as the compound, how does the inhibition read?
Answer: 5% (inactive)

Question: For `C#CCOc1ccc(C=C2C(=O)N(C)C(=S)N(C)C2=O)cc1Br`, which inhibition is on record?
Answer: 21% (inactive)

Question: With `CC1(C)Cc2cc3c(=O)[nH]c(=S)[nH]c3nc2CO1` as the compound, how does the inhibition read?
Answer: 0% (inactive)

Question: `CC(=O)N/N=C/c1ccc(-c2ccc([N+](=O)[O-])cc2Br)o1` was tested. Which inhibition did it give?
Answer: 13% (inactive)

Question: How did the inhibition turn out when `COc1cc(/C=C2\C(=O)N(c3ccc(S(N)(=O)=O)cc3)N=C2C)ccc1OCc1ccccc1` was run?
Answer: 53% (active)

Question: For `Cc1ccccc1-c1nc2c3c4c(sc3ncn2n1)CCCCC4`, which inhibition is on record?
Answer: 8% (inactive)

Question: How did the inhibition turn out when `O=C(Nc1ccccc1C#Cc1ccccc1)c1ccc(-c2ccccc2)cc1` was run?
Answer: 0% (inactive)

Question: With `O=C(COc1ccc(Cl)cc1Cl)Nc1ccccc1F` as the compound, how does the inhibition read?
Answer: 27% (inactive)

Question: With `NC1=NC(=O)/C(=C/c2ccc(OC(=O)c3cccc([N+](=O)[O-])c3)cc2)S1` as the compound, how does the inhibition read?
Answer: 51% (active)

Question: With `O=C(Nc1ccc(NC(=O)c2sc3ccccc3c2Cl)cc1)c1ccccc1` as the compound, how does the inhibition read?
Answer: 53% (active)

Question: How did the inhibition turn out when `O=C(Nc1ccc(Cl)cc1)Nc1ccc(-c2nc3ccccc3s2)cc1` was run?
Answer: 17% (inactive)

Question: With `CSCCC(NC(=O)c1ccccc1)C(=O)OCC(=O)Nc1cc(C)on1` (configuration not stated) as the compound, how does the inhibition read?
Answer: 11% (inactive)

Question: How did the inhibition turn out when `COC(=O)CSc1nc(N)c(C#N)c(-c2ccc(OC)cc2)c1C#N` was run?
Answer: 4% (inactive)

Question: With `Cc1ccc(Cl)cc1NC(=O)c1ccc(CN(c2ccccc2)S(C)(=O)=O)cc1` as the compound, how does the inhibition read?
Answer: 10% (inactive)

Question: Which inhibition does the source give for `Cc1cc(C)c2nc3s/c(=C\c4ccc(Cl)cc4Cl)c(=O)n3c2c1` here?
Answer: 0% (inactive)

Question: With `O=C(N/N=C/c1ccc(F)cc1)c1cc(-c2ccc3ccccc3c2)n[nH]1` as the compound, how does the inhibition read?
Answer: 17% (inactive)

Question: How did the inhibition turn out when `O=C(Nc1ccc(F)cc1F)c1sc2ccccc2c1Cl` was run?
Answer: 16% (inactive)

Question: With `Cc1cc(C)c2oc(-c3cccc(NC(=O)c4ccc(Cl)cc4)c3)nc2c1` as the compound, how does the inhibition read?
Answer: 53% (active)

Question: For `COc1cc(C(=O)N/N=C/c2ccc(OC)c(OC)c2C(=O)O)cc(OC)c1OC`, which inhibition is on record?
Answer: 0% (inactive)

Question: For `CCOC(=O)c1ccc(NC(=O)Nc2nc(-c3ccccc3)cs2)cc1`, which inhibition is on record?
Answer: 0% (inactive)

Question: For `CN(C)c1ccc(-c2c3cc(O)c(=O)cc-3oc3cc(O)c(O)cc23)cc1`, which inhibition is on record?
Answer: 63% (active)

Question: With `COc1ccc(-c2n[nH]c(=S)n2N=C/C(Br)=C/c2ccccc2)cc1` as the compound, how does the inhibition read?
Answer: 21% (inactive)

Question: For `COc1ccc(-c2nn(-c3ccccc3)cc2/C=N/NS(=O)(=O)c2ccccc2)cc1`, which inhibition is on record?
Answer: 15% (inactive)

Question: For `CCc1c(C)sc(NC(=O)c2ccncc2)c1C(=O)OC`, which inhibition is on record?
Answer: 73% (active)

Question: With `Cc1ccc2nc(-c3ccc(NC(=S)NC(=O)c4ccc(F)cc4)cc3)oc2c1` as the compound, how does the inhibition read?
Answer: 45% (inactive)

Question: Which inhibition does the source give for `COc1ccc(C(=O)Nc2ccc3nn(-c4ccccc4)nc3c2)cc1[N+](=O)[O-]` here?
Answer: 18% (inactive)

Question: How did the inhibition turn out when `Cc1c(Cl)cccc1-c1ccc(C(=O)Nc2cccc(-c3nc4ccccc4o3)c2)o1` was run?
Answer: 10% (inactive)

Question: With `CC(=O)C1(C)CC(C#N)(C#N)C(C#N)=C1N` (configuration not stated) as the compound, how does the inhibition read?
Answer: 0% (inactive)

Question: `Brc1ccc(Nc2nc3ccccc3nc2Nc2ccc(Br)cc2)cc1` was tested. Which inhibition did it give?
Answer: 55% (active)

Question: For `Cc1ccc(Cc2cnc(NC(=O)c3ccc(Br)cc3)s2)cc1`, which inhibition is on record?
Answer: 0% (inactive)

Question: With `CC1=C(C#N)C(=O)NC(=O)/C1=C\c1ccc(-c2cccc(Cl)c2)o1` as the compound, how does the inhibition read?
Answer: 33% (inactive)

Question: With `O=C(COc1ccccc1Cl)Nc1cccc(NC(=O)c2cccc(Cl)c2)c1` as the compound, how does the inhibition read?
Answer: 38% (inactive)

Question: Which inhibition does the source give for `CCCCOC(C)n1cc(Cl)c(=O)[nH]c1=O` (configuration not stated) here?
Answer: 3% (inactive)

Question: Which inhibition does the source give for `Cc1cc(=O)[nH]c(SCC(=O)c2ccc(O)c(O)c2)n1` here?
Answer: 50% (active)

Question: For `Cc1ccccc1C(=O)Nc1sc2c(c1C(=O)Nc1cccc3ccccc13)CCC2`, which inhibition is on record?
Answer: 13% (inactive)

Question: How did the inhibition turn out when `O=C(Nc1ccc(Cl)cc1)C1CC(=O)N(c2cccc([N+](=O)[O-])c2)C1` (configuration not stated) was run?
Answer: 4% (inactive)

Question: Which inhibition does the source give for `CCNC(=O)/C(C#N)=C/c1ccc(O)c(OCC)c1` here?
Answer: 6% (inactive)

Question: `CCOc1ccc(C(=O)NC(=S)Nc2ccc(C)cc2)cc1Br` was tested. Which inhibition did it give?
Answer: 11% (inactive)

Question: `COc1ccc(-n2nc3cc(C)c(N)cc3n2)cc1` was tested. Which inhibition did it give?
Answer: 22% (inactive)

Question: `COc1cc(C=C2C(=O)NC(=O)NC2=O)ccc1OCc1c(C)ccc2ccccc12` was tested. Which inhibition did it give?
Answer: 31% (inactive)

Question: With `O=C(N/N=C/c1ccc(O)c(O)c1)c1ccc(O)cc1` as the compound, how does the inhibition read?
Answer: 37% (inactive)

Question: Which inhibition does the source give for `C=CCN1C(=O)/C(=C\c2ccc(O)c(OCC)c2)C(=O)NC1=S` here?
Answer: 11% (inactive)

Question: Which inhibition does the source give for `Cc1ccccc1NC(=O)c1cc(S(=O)(=O)Nc2ccc(Br)cc2)ccc1Cl` here?
Answer: 10% (inactive)

From PubChem BioAssay AID372 (MTDP, 2006)
